# Shown are actives, neighbours in structure and some others; about 3.6% of the full set was active somewhere.
# LGR2 antag – inhibitors of bursicon-induced LGR2 CRE-luciferase signal, primary screen, cell-based, HEK293, CRE-luciferase reporter, bursicon stimulation; Drosophila bursicon receptor LGR2 (rickets); bursicon-stimulated, 4 h; inhibition, % at 9.99 µM; actives 0.35% (n = 380,000); AID 720647, 2013;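 active = drop in luminescence signal, shown as inhibition above about 50% in the replicate tests, limit read from the data, passing the limit was not always enough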;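 note: agonist challenge used bursicon conditioned medium at about half maximal strength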
# TWEAK Fn14 block – inhibitors of TWEAK-Fn14 signaling, primary screen, luciferase reporter cells, uHTS; TWEAK-stimulated Fn14 reporter cells, luciferase luminescence, 8 h; inhibition, % at 10 µM; actives 2% (n = 360,000); in the data active = inhibition above about 50%
# TROY signal inh – inhibitors of TROY-driven NF-kB signaling, primary screen, Q293 LMP1-TROYcd cells, NF-kB luciferase, uHTS; Q293 LMP1-TROYcd NF-kB luciferase reporter, 4 h; inhibition, % at 10 µM; actives 0.98% (n = 360,000); AID 1347056, 2019;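 active = compounds whose plate-normalised and pattern-corrected inhibition of the luciferase reporter signal at the single screening dose is 50% or more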
# HSF1 inh – HSF1 inhibitors in luciferase reporter cells, primary screen, cell-based, NIH3T3, luminescence. NIH3T3-HGL HSE-luciferase, MG132-induced, luminescence 8 h; active compounds read low. actives 0.77% (n = 300,000). activity change, negative = inhibition, % at 7.5 µM (by protocol);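 active = more than half of replicate wells show activity change below -50%, luminescence cut by over half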;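 note: luciferase reports HSF-1 transcriptional activity via heat shock element; 0% = median of DMSO wells and -100% = zero luminescence signal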
# LMP1 NFkB inh – EBV LMP1-driven NF-kappaB luciferase reporter inhibitors, primary screen, cell-based, luminescence, single point; LMP1-induced NF-kappaB luciferase reporter cells; inhibition, % at 12.5 µM; actives 0.69% (n = 350,000); in the data active = inhibition above about 41%;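 note: 0% = neutral control wells and 100% = reference inhibitor control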
# HSF-1 act – HSF-1 activators, primary screen, NIH3T3-HGL cells, MG132 stress, luminescence, single point; NIH3T3-HGL HSF-1 luciferase reporter, 8 h; 100% = twice DMSO control signal; activation, % at 9 µM; actives 1.7% (n = 300,000); AID 504408, 2011;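 active = mean replicate activation of at least 50% with a set share of replicates each reaching 50%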;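 note: 0% = median of the neutral control wells and 100% = twice that signal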
# The depositor's hits bear a star; ? = inconclusive; nt = not tested or not shown.
SMILES,LGR2 antag,TWEAK Fn14 block,TROY signal inh,HSF1 inh,LMP1 NFkB inh,HSF-1 act
CCC(=NCc1ccco1)c1c(O)n(C2CCCCC2)c(=O)[nH]c1=O,nt,4,7,29,7,66*
O=C(Nc1ccncc1)c1cccn(Cc2ccccc2)c1=O,-16,50*,-5,-4,19,-7
COC(=O)[C@H]1[C@H](CO)[C@H]2Cn3c(ccc(-c4ccccc4)c3=O)[C@@H]1N2CCc1ccccc1,8,nt,nt,nt,nt,nt
Cc1ccccc1S(=O)(=O)N1[C@@H]2c3ccc(-c4cccnc4)c(=O)n3C[C@H]1[C@H](CO)[C@H]2C(=O)O,-9,nt,nt,nt,nt,nt
CC1=CC2OC3CC4OC(=O)C=CC=CC(=O)OCCC(C)C(O)C(=O)OCC2(CC1)C4(C)C31CO1 (stereo unspecified),nt,101*,85*,nt,82*,nt
COc1ccc(S(=O)(=O)NC(CC(=O)N2CCC3(CC2)OCCO3)c2ccco2)cc1 (stereo unspecified),nt,90*,15,-3,-4,3
COc1ccc(-c2ccc3c(c2)CN(C(=O)NC2CCCCC2)Cc2cnnn2-3)cc1,-17,-4,4,nt,nt,nt
O=C1C(=O)c2cccc3cccc1c23,8,8,22,-16,6,-13
Cc1cc(C)nc(-n2c(C)nc3cc(Cl)ccc3c2=O)c1,-10,7,8,-78*,0,-83
COc1ccccc1OCC(=O)Nc1ccc(Cl)cc1C(=O)c1ccccc1,4,107*,-6,3,-9,11
O=C(Cc1ccccn1)N1CCCCN2[C@H](C1)[C@H](c1ccc(-c3ccccc3)cc1)[C@@H]2CO,13,nt,nt,nt,nt,nt
O=C(NN=Cc1ccc(N(CCCl)CCCl)cc1)c1cccnc1,-8,4,-23,nt,47*,nt
CC12CCC(O)CC1CCC1C2CCC2(C)C(C3=CC(=O)OC3)CCC12O (stereo unspecified),86*,85*,51*,nt,45*,nt
COC(=O)[C@@H]1[C@@H](CO)[C@@H]2Cn3c(ccc(-c4ccccc4)c3=O)[C@H]1N2CC1CCOCC1,19,nt,nt,nt,nt,nt
CC=Cc1ccc2n(c1=O)C[C@H]1[C@H](CO)[C@@H](C(=O)OC)[C@@H]2N1CC1CCOCC1 (mixture of isomers),-9,nt,nt,nt,nt,nt
C[C@]12CC[C@H]3[C@@H](CCC4=CC(=O)CC[C@@H]43)[C@@H]1CC[C@@H]2O,14,-4,14,nt,-9,nt
COCCOC(=O)c1c(N)n(Cc2ccc(OC)cc2)c2nc3ccccc3nc12,nt,39,61*,9,3,20
O=C(O)CCCOc1ccc(Cl)cc1Cl,nt,22,-6,nt,59*,nt
c1ccc(CCn2nnnc2CN2CCC(n3nnc4ccccc43)CC2)cc1,nt,-6,-1,-5,6,4
CCN(CC)C(=O)Cn1cc(/C=C2\C(=O)NC(=O)N(c3ccccc3F)C2=O)c2ccccc21,13,66*,42,6,-1,10
N#Cc1cccc(-c2ccc([C@H]3[C@H]4CN(C(=O)Cc5ccccc5)CCCCN4[C@H]3CO)cc2)c1,-4,nt,nt,nt,nt,nt
COC(=O)[C@H]1[C@H](CO)[C@H]2Cn3c(ccc(-c4ccc(F)cc4)c3=O)[C@@H]1N2C(C)=O,-3,nt,nt,nt,nt,nt
O=[N+]([O-])c1ccc(N(CCO)CCO)c2c1no[n+]2[O-],?,20,9,nt,27,nt
COc1ccc(-c2ccc([C@@H]3[C@H](CO)N4CCCCN(C(=O)Cc5ccccc5)C[C@@H]34)cc2)cc1,4,nt,nt,nt,nt,nt
O=C1NC(=O)N(CCc2ccc(F)cc2)C(=O)/C1=C\C=C\c1ccccc1,1,98*,32,nt,-26,nt
SMILES,LGR2 antag,TWEAK Fn14 block,TROY signal inh,HSF1 inh,LMP1 NFkB inh,HSF-1 act
COCC(=O)N1[C@@H]2Cn3c(ccc(C4=CCCC4)c3=O)[C@H]1[C@@H](C(=O)OC)[C@@H]2CO,-9,nt,nt,nt,nt,nt
COc1ccc(C#Cc2ccc([C@@H]3[C@@H](CO)N4CCCCN(C(=O)Cc5cccnc5)C[C@H]34)cc2)cc1,1,nt,nt,nt,nt,nt
CC1=CC2OC3CC4OC(=O)C=CC=CC(C(C)O)OCC(O)C5(C)OC5C(=O)OCC2(CC1O)C4(C)C31CO1 (stereo unspecified),102*,99*,83*,nt,97*,nt
CC(C)(CN)CC(=O)O,-5,9,19,26,3,83*
COC(=O)[C@H]1[C@H](CO)[C@H]2Cn3c(ccc(-c4ccccc4F)c3=O)[C@@H]1N2,9,nt,nt,nt,nt,nt
CC(N)C(=O)NC1C2C(=C(O)CC(O)C2O)C(=O)OC1(C)C(Cl)Cl (stereo unspecified),99*,96*,78*,nt,85*,nt
CC(O)C1C=CC=CC(=O)OC2CC3OC4C5OC5(C)C(O)CC4(COC(=O)C(O)C(C)CCO1)C2(C)C31CO1 (stereo unspecified),104*,99*,86*,nt,88*,nt
O=C(Cc1ccncc1)N1CCCCN2[C@H](CO)[C@H](c3ccc(C#Cc4ccccc4F)cc3)[C@H]2C1,0,nt,nt,nt,nt,nt
COC(=O)[C@H]1[C@H](CO)[C@H]2Cn3c(ccc(-c4ccccc4)c3=O)[C@@H]1N2CC1CCCCC1,-3,nt,nt,nt,nt,nt
CCCc1[nH]nc2c1C1(C(=O)N(Cc3ccccc3)c3ccccc31)C(C(=O)OC)=C(N)O2 (stereo unspecified),nt,0,-2,14,-2,55*
O=C1C(=O)c2ccccc2-c2ccccc21,104*,107*,83*,-94*,86*,-95
O=C(Cc1ccccn1)N1CCCCN2[C@@H](CO)[C@H](c3ccc(C#Cc4ccccc4)cc3)[C@@H]2C1,-1,nt,nt,nt,nt,nt
